# Laboratory results from ChEMBL document CHEMBL3988442, “University of Dundee, Small-Polar-MMV Screening Library” (2021).
# Out of some 48,000 compounds screened, about 13,000 (27%) showed an effect of 50% or more. This is one part of the list.
# Test system: Wolbachia pipientis
# Assay: Anti-Wolbachia Cell-Based Screen
# Assay type: functional
# Design: scale not given: in the data most compounds retested in dose-response had high values
# Settings: 5 µM
row,Structure (SMILES),Percent Effect
1,CN(C)S(=O)(=O)N1CCC[C@]2(C[C@@H](Oc3ccccn3)CO2)C1.O=C(O)C(F)(F)F,-2.011%
2,CC(C)(C)CN1CCCC12Cc1ccccc1CNC2=O (stereo not given),188%
3,CCc1nnc2n1CCN(C(=O)c1cc(Br)c[nH]1)C2,2.696%
4,CCCS(=O)(=O)N1CC[C@H]2OCC[C@@]2(c2nnc(C)o2)C1,-9.465%
5,Cc1cnn(CC2CN(Cc3nc(N)c4ccccc4n3)CCO2)c1 (stereo not given),9.564%
6,CS(=O)(=O)N1Cc2ccccc2CC2(CCN(Cc3ccccc3)C2)C1 (stereo not given),126.9%
7,O=C(CC(F)(F)F)N1C[C@@H]2CC[C@H](C1)N(Cc1ccccc1)C2=O,-3.015%
8,CCc1nc(C)ncc1C(=O)N1CCN(CC)c2ccccc21,-9.426%
9,O=C(NCC1CCN(CCc2ccccc2)C1)c1c(F)cccc1F (stereo not given),-12.95%
10,CC(C1CC1)N(C)Cc1nnc(-c2ccc(Br)s2)o1 (stereo not given),-7.051%
11,c1nc(CSc2nnc(C3CC3)s2)cs1,-11.09%
12,Cc1cc2n(n1)CC(CNC1CCN(C3CC3)CC1)CN2 (stereo not given),-6.962%
13,CNC(=O)CN1C(=O)CN(C(=O)COC)CCC(OC)c2ccccc21 (stereo not given),121.9%
14,CC(Sc1nnc(C2CC2)n1CC(N)=O)c1ccc(Cl)cc1 (stereo not given),0.3539%
15,CCS(=O)(=O)N1CCCC2(CCCC(=O)N2C)C1 (stereo not given),-13.94%
16,CN(C)C(=O)c1cn[nH]c1C1CCCN1Cc1c[nH]cn1 (stereo not given),119.4%
17,Cc1ccc(C(C(=O)O)N(C)CCCN2CCOCC2)c(C)c1 (stereo not given),-9.259%
18,COc1cc(C)nc(N2CCN(C(=O)COCC(F)(F)F)CC2)n1,-18.67%
19,CCOc1ncccc1NC(=O)NC1CCN(C(=O)C2CC2)CC1,105.1%
20,Cc1nn(C)cc1CN1CCCn2nc(CNC(=O)C3CCC3)cc2C1,-11.1%
21,CN1CCOC(C(=O)Nc2ccc3c(c2)nc(C(C)(C)C)n3C)C1 (stereo not given),1.099%
22,Cc1nc(C(=O)N2CCCC(n3cncn3)C2)cs1 (stereo not given),-4.147%
23,CC(C)N1CCC(C(=O)N2CCCN(c3ccccc3)CC2)CC1,106.5%
24,CCSCCNC(=O)C(c1cccc(C)c1)N(C)C (stereo not given),-29.39%
25,Cc1ccccc1OCC(=O)N1CCOC2(CNCCOC2)C1 (stereo not given),-22.9%

row,Structure (SMILES),Percent Effect
1,Cc1cccc(CN2CCc3ncnc(N4CCOCC4)c3CC2)n1.O=C(O)C(F)(F)F,-7.957%
2,Cn1ccc2c(-c3cc(N)nc(N4CCOCC4)n3)ccnc21,88.78%
3,CC(C)CN(Cc1ccc(C(F)(F)F)nc1)Cc1cnn(C)c1,-7.949%
4,Cc1nc(C2CCN(S(=O)(=O)c3ccc(Cl)cc3)CC2)n[nH]1,2.775%
5,Cc1ccc(C)c(-n2ncc(C(=O)NCC3COC(C)(C)O3)c2N)c1 (stereo not given),185.5%
6,O=C(NCCCO)Nc1cccc(I)c1,5.16%
7,Cc1cc(-c2cnc(NC3CCCCC3)nc2-c2ccco2)on1,96.71%
8,CCC[C@@H]1CN(C(=O)c2cc3ccccc3s2)C[C@H]1NS(C)(=O)=O,-8.95%
9,Cc1ccc2cc(CN(C)Cc3ccncn3)c(=O)[nH]c2c1,-11.97%
10,CC(C)(C)c1cn2nc(N3CCC[C@@H]3CO)sc2n1,-4.736%
11,Cn1ccc(CN2CCC(OCc3ccccc3)CC2)cc1=O,85.88%
12,O=C1CC(c2ccc(C(=O)O)cc2)c2ncn(-c3ccc(Cl)cc3)c2N1 (stereo not given),-3.148%
13,Cc1nc(CN2CC[C@@H]3[C@@H](CCC(=O)N3CCc3c[nH]cn3)C2)co1,-20.08%
14,CN(C)C(=O)c1cccc(C2CNCCN2C)c1 (stereo not given),117.5%
15,CNC(=O)c1ccc(=O)n(Cc2csc(C(C)(C)C)n2)c1,14.6%
16,Cc1ccccc1SCC(=O)Nn1cnnc1,-2.526%
17,Cc1ccc(-c2noc(CN3CC(n4cc(C)cn4)C3)n2)cc1,109%
18,Cn1cnc2c1C(C(=O)N1CCCC1)N(CC1CC1)CC2.O=C(O)C(F)(F)F (stereo not given),6.577%
19,COc1cccc(OC2CN(C(=O)CCn3cnnn3)C2)c1,-0.2846%
20,Cc1ccc(C(=O)Nc2cn[nH]c2)cn1,2.995%
21,O=C1CC(c2ccncc2)C2(CCN(C(=O)c3ccnnc3)CC2)N1 (stereo not given),8.485%
22,Cc1ccc(-c2nc(CN3CCC(N4CCNC4=O)CC3)co2)cc1,99.39%
23,CCc1noc(C)c1C(=O)NCc1cc[nH]n1,-9.348%
24,CN(CCN1CCCCCC1)C(=O)c1cc(CN2CCCC(O)C2)on1 (stereo not given),-22.76%
25,CC(=O)Nc1nc(C(=O)NC(C)c2ccc(F)c(F)c2)cs1 (stereo not given),54.27%
